Laboratory results taken from PubChem BioAssay AID588849 (Broad Institute, 2011).
Measured potencies and affinities stand elsewhere. Active and inactive are the calls of the source. The rule behind the calls is not given here.

Target: CAAX prenyl protease 2 (Homo sapiens) (UniProt Q9Y256)
Assay: inhibition of Ras-converting CAAX protease Rce1 – biochemical, yeast membranes, quenched-peptide fluorescence, cherry-pick, dose response (AID 588849)
Conditions: yeast membrane fractions expressing human Rce1, quenched-peptide fluorescence, 4 h; series mostly up to 10 µM; activity change, negative = inhibition: at the top concentration

Chain of CAAX prenyl protease 2 (Homo sapiens) (Q9Y256 whole entry, looked up): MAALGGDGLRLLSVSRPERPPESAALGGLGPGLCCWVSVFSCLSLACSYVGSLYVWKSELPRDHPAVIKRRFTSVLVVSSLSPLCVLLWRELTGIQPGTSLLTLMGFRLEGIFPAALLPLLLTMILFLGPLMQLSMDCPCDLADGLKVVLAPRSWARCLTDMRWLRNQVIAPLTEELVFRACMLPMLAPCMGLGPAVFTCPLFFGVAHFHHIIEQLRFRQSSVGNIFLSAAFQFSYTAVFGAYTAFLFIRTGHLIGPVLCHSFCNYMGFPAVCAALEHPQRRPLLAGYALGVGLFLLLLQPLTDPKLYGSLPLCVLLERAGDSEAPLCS

Activity change, negative = inhibition, inactive:
Cc1nc(SC(C(=O)c2ccccc2)c2ccccc2)nc2ccccc12 (stereo not drawn) -3.28%, NC(=O)CCCn1c(C(=O)c2cc(Cl)c(N)c(Cl)c2)c2ccc(C(F)(F)F)cc2[n+]1[O-] -4.43%, Cc1nn(CCC(=O)O)c2nc(-c3cccnc3)cc(C(F)(F)F)c12 -20.6%, CC1CCN(C(=O)C2CCN(S(=O)(=O)c3ccc(-n4cnnn4)cc3)CC2)CC1 -8.19%, Cc1cc(C)c2nc(N(CCCN(C)C)C(=O)c3ccc4c(c3)CCCC4)sc2c1 2.44%, CCC(=O)Nc1cc(-c2nn(CC(=O)N3CCCCC3)c(=O)c3ccccc23)ccc1N1CCOCC1 -1.37%, COc1cc2c(cc1OC)C(C)N(C(=O)c1cc3c(=O)oc4ccc(C)cc4c3s1)CC2 (stereo not drawn) 14.6%, O=C1OCCN1C(=O)[C@H]1[C@H](c2ccc(F)cc2)C(c2ccc(F)cc2)=NN1c1ccc(Br)cc1 -16.6%, COc1ccc(CSc2ccc(-c3nc4ccccn4c3NCc3ccccc3)cc2OC)cc1 -2.55%, Cn1c(CN2CCOCC2)c(C#N)c2ccccc21 -20.3%, COc1ccc(S(=O)(=O)NCC2CCCO2)cc1NC(=O)c1ccccc1F (stereo not drawn) -0.788%, O=C(CN1C(=O)/C(=C\c2cccc(Br)c2)Oc2ccccc21)NCC1CCCO1 (stereo not drawn) -21.6%, COc1ccc(-c2ccc3oc(-c4ccc(OC)cc4)c(-c4ccc(OC)cc4)c3c2)cc1 -14.4%, CN(C)CCN(C(=O)c1ccc2ccccc2c1)c1nc2ccc(Br)cc2s1 -23.5%, CCOc1cc(CNC2CCCC2)ccc1OCc1ccccc1Cl 1.14%, CN(C)CC(C)(C)CNC(=S)NCc1ccc2c(c1)OCO2 -17.6%, CCN(Cc1ccccc1)S(=O)(=O)c1ccc(C(=O)N(CCCN(C)C)c2nc3cc(C)cc(C)c3s2)cc1 -14.8%, COC(=O)/C=c1\[nH]c2nnc(C)n2c1=O -12.8%, CCCCNC(=O)C(CC)Sc1nc2sc(C(=O)OC)c(C)c2c(=O)n1N (stereo not drawn) -16.2%, CCC(C)Sc1cc(-c2nc3ccccn3c2NC2CCCCC2)ccc1OC (stereo not drawn) 99.5%, CCN1CCN(CC(O)COc2ccc3c(C)cc(=O)oc3c2)CC1 (stereo not drawn) 0.145%, COc1cccc(NC(=O)Nc2cccn(Cc3ccc(C)cc3)c2=O)c1 15.4% [at 3.5 µM], O=C(Nc1ncccn1)c1ccc([N+](=O)[O-])cc1 3.15%, CC(=O)Nc1ccc(Cl)cc1C1COC(=O)C1=N (stereo not drawn) 8.43%, COC(=O)c1ccccc1NC(=O)NCc1cccnc1 -5.73%, CC1=CC2=NC(=O)CC(C)(C(=O)N(CC(=O)NC3CCCC3)Cc3ccccc3)N2C=C1 (stereo not drawn) 7.96%, FC(F)(F)c1cc(Oc2ccccc2)ncc1-c1nnc(-c2ccccc2Cl)o1 3.97%, CCS(=O)(=O)Nc1c(C(=O)O)[nH]c2ccccc12 0.584%, COC(C/C=C/[C@H](O)[C@H](C)OCc1ccccc1)OC 2.01%, c1ccc(CNc2nc(N3CCN(Cc4ccccc4)CC3)nc3ccccc23)cc1 26.3% [at 3.5 µM], COc1cc(-c2nc3ccccn3c2/N=C/c2cc(OC)c(OC)c(OC)c2)ccc1O -9.61% [at 3.5 µM], O=C(c1cn(-c2ccccc2)nc1-c1cccs1)N1CCN(c2ccccc2)CC1 5.66%, COc1ccc(-n2nc(C(=O)NCC(=O)N3CCC(C)CC3)c3ccccc3c2=O)cc1 -6.65%, OC1CCN(C(c2ccc3ncccc3c2)c2nnnn2C2CCCCC2)CC1 (stereo not drawn) 14.4%, CCN(Cc1ccccc1)c1ccc(/C=N/N=C(N)N)cc1 6.63%, COc1ccc(C2c3c(ncn(CCN4CCOCC4)c3=N)Oc3ccc4ccccc4c32)cc1 (stereo not drawn) -8.64%, Cc1cc(NS(=O)(=O)c2ccccc2)c([N+](=O)[O-])cc1C -16.3%, Cc1cccc(NC(=O)C2(c3ccc([N+](=O)[O-])cc3)CCCC2)c1 8.88%
